This passage reports Inhibition results from ChEMBL document CHEMBL1157539, “Thousands of chemical starting points for antimalarial lead identification” (Nature, 2010).

Molecules are shown by their SMILES.

The test relates to Plasmodium falciparum. Briefly: GSK_TCMDC: Inhibition of Plasmodium falciparum Dd2 in whole red blood cells, using parasite LDH activity as an index of growth. Test compounds present at 2uM. Format: functional.
Turning to `NC1CCN(CCNCc2cccc(-c3ccc(-c4nc5cc(F)ccc5[nH]4)cc3)c2)C1.O=C(O)C(F)(F)F` (stereo unspecified), the Inhibition is 4%.

Compound `O=C(/C=C/c1ccc(Cl)c(Cl)c1)NCCCCCN1CCC(NC(=O)NCCc2ccccc2)CC1` came in with an Inhibition of 7%.

In turn, `Cc1nc(N)nc(N)c1OCc1ccc(Cl)c(Cl)c1.Cl` returned an Inhibition of 5%.

Take `CN1CCN(c2ccc(Nc3ncc(Cl)c(Nc4cccnc4C(N)=O)n3)cc2)CC1.Cl`: the Inhibition is 97%.

As to `O=C(/C=C/C=C/c1ccccc1)NCCCCCN1CCC(c2c[nH]c3ccccc23)CC1`, the Inhibition was 7%.

`O=S(=O)(Nc1cccc(CCN2CCC(N3CCCCC3)CC2)c1)c1ccc(-c2ccccc2)cc1`: the Inhibition turned out to be 49%.

With `COc1cc2c(cc1C(F)(F)F)N(C(=O)Nc1cc(OC(F)(F)F)cc(-c3cccnc3)c1)CC2`, the Inhibition amounted to 49%.

For `CC(=O)c1ccc(Nc2c(C(N)=O)cnc3cc(-c4c(C)noc4C)ccc23)cc1`, the Inhibition was 44%.

`O=C(Nc1ccc2c(c1)CCN2C1CCN(Cc2cccc3cc[nH]c23)C1)c1ccco1` (stereo unspecified) returned an Inhibition of 86%.

For `O=C(Nc1ccc(Cl)c(Cl)c1)N[C@H]1CCN(CCCCCNC(=O)C2CC2c2ccc(Cl)c(Cl)c2)C1` (stereo partly specified), the Inhibition is listed as 8%.

`O=C(Nc1ccc(C(F)(F)F)cc1)NC1CCN(c2ccnc3ccccc23)CC1.O=C(O)C(F)(F)F` yielded an Inhibition of 62%.

`Oc1ccccc1CN1CCC2(CCCN(Cc3ccccc3F)C2)C1` (stereo unspecified): the Inhibition is recorded as 83%.

`NC(=O)c1cccc(CN2Cc3ccccc3OC3(CCN(Cc4c[nH]c5cnccc45)CC3)C2)c1.O=C(O)C(F)(F)F`: the Inhibition is 2%.

With `NC(=O)c1cccc(C(=O)Nc2cccc(-c3ccc(-c4nc5cc(C(F)(F)F)ccc5[nH]4)cc3)c2)c1`, the Inhibition came to 78%.

Compound `Nc1c(-c2ccc(C(=O)NCCNCc3ccccc3)cc2)cnn1-c1ccc(C(F)(F)F)cc1.O=C(O)C(F)(F)F` displayed an Inhibition of 2%.

Turning to `CCN(C(=O)NC)C1c2cc(C#N)ccc2OC(C)(C)C1O` (stereo unspecified), the Inhibition was 2%.

`O=C(Nc1ccc(Cl)c(Cl)c1)Nc1ccc2c(c1)CCNCC2.O=C(O)C(F)(F)F` registered an Inhibition of 37%.

On to `CC(C)C[C@H](NC(=O)c1ccc(OCCN2CCOCC2)cc1)C(=O)NC(/C=N/N1CCCC1=O)C(C)C` (stereo partly specified), for which the Inhibition is given as 81%.

For the compound `CC[C@H](NC(=O)c1ccc(NC(=O)OC(C)(C)C)cc1)C(=O)N[C@@H](CO)C(=O)NCCCCc1ccccc1`, the Inhibition turned out to be 94%.

The compound `COc1ccc2nccc(NCC3(O)CCC(NCc4cc5c(cn4)OCCO5)CC3)c2n1.Cl` (stereo unspecified) yielded an Inhibition of 23%.

In turn, `Oc1cccc2ccc(Nc3ccccn3)nc12` gave an Inhibition of 93%.

`COc1ccc(C(=O)Cn2nc(-c3ccc(Cl)cc3)ccc2=O)c(OC)c1` returned an Inhibition of 70%.

`CN1CCC(C(=O)Nc2cccc(-c3ccc(-c4nc5cc(C(F)(F)F)ccc5[nH]4)s3)c2)CC1` had an Inhibition of 95%.

Compound `Cc1nc(-c2nc(NCc3ccc4c(c3)OCO4)ncc2-c2ccsc2)sc1C` displayed an Inhibition of 77%.

With `COc1cc2nc(N3CCC(CNC(=O)c4cc5ccccc5s4)CC3)nc(N)c2cc1OC`, the Inhibition was determined as 100%.

The compound `Cc1ccc(C)c(Cn2ccc3nc(N)nc(N)c32)c1` displayed an Inhibition of 3%.

Compound `Fc1ccc2[nH]c(-c3ccc(-c4ccc(CN5CCN(CCN6CCOCC6)CC5)cc4)cc3)nc2c1.O=C(O)C(F)(F)F` had an Inhibition of 100%.

Compound `Cc1c(CNCCCNc2cc(=O)c3ccccc3[nH]2)sc(C(F)=C(F)F)c1Br.Cl` registered an Inhibition of 18%.

In the case of `Cn1nccc1C(=O)NCCNCc1cccc(-c2csc(-c3nc4ccccc4[nH]3)c2)c1.O=C(O)C(F)(F)F`, the Inhibition stood at 2%.

`CC(C)(CNCc1cccc(Oc2ccccc2)c1)c1nc(-c2ccnc(N)n2)c(-c2ccc(Cl)c(O)c2)[nH]1.Cl` gave an Inhibition of 99%.

Compound `CC(C)N1CCC(N(Cc2ccc(-c3ccc(C(F)(F)F)cc3)cc2)C(=O)Cn2c(SCc3cccc(F)c3F)cc(=O)c3c2CCC3)CC1.O=C(O)C(O)C(O)C(=O)O` yielded an Inhibition of 42%.

In the case of `Cc1ncc([N+](=O)[O-])n1CCOC(=O)NC(NCC1COc2ccccc2O1)C(Cl)(Cl)Cl` (stereo unspecified), the Inhibition stood at 78%.

`CSC1=NC(C)(C)CC2(CC(c3cccc(C)c3)c3cc(Cl)c(O)cc3O2)N1` (stereo unspecified) yielded an Inhibition of 73%.

As to `O=C(Nc1cccc(CN2CCCN(Cc3ccc(F)cc3)CC2)c1)c1ccc(Cl)c(Cl)c1.O=C(O)C(F)(F)F`, the Inhibition worked out at 17%.

Consider `C=CCN(C(=O)c1ccc(Cl)c([N+](=O)[O-])c1)c1nc(-c2ccccc2)cs1`, for which the Inhibition is given as 99%.

As for `COc1cc(Cc2cnc(N)nc2N)ccc1OCC(=O)Nc1ccc(C)cc1`, the Inhibition stood at 18%.

By Inhibition is commonly meant the drop in the measured response relative to a control, in per cent.
